High-throughput results deposited in PubChem by National Center for Advancing Translational Sciences (NCATS).
Compounds with a hit are over-represented: about 11% of the library has one in this group of screens.
PNC inhibitor – High Content Assay for Compounds that inhibit the Assembly of the Perinucleolar Compartment; activity change (PNC), negative = inhibition, % at 10 µM; 140,000 tested, 3.1% active; PC3M PTB-GFP, PNC prevalence imaging, 16 h; stronger effect = lower value;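 active = readout at or below -70, meaning at least 70% loss of cells showing the perinucleolar compartment, a nuclear body marking cancer cells; inconclusive = readout between -30 and a set limit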;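 note: plate controls were DMSO wells for no effect and camptothecin positive control wells for full effect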
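Read-out is percentage of cells bearing a perinucleolar compartment, from automated 20x imaging of fixed, Hoechst-stained PC3M PTB-GFP cells. Cells were seeded 4 h, then exposed 16 h to compound (23 nl of library stock) in duplicate plates.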
IMPase Li cell – qHTS Assay for Identifying the Cell-Membrane Permeable IMPase Inhibitors: Potentiation with Lithium; CHO-M1 cells, IP1 TR-FRET (IP-One), carbachol + lithium; 210,000 tested, 0.35% active; Potency, µM (highest dose often 59.4 µM), for inactives: top-dose activity, negative = IMPase inhibition, hits mostly inhibitors; active = well fitted curve in the direction sought with a large enough effect; inconclusive = small, poorly fitted or top-dose-only effect, or another doubt; inactive = no such curve, though single readings can be large; an effect the other way counts as inactive or inconclusive;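 note: IP1 builds up when IMPase is blocked and the TR-FRET signal falls; potency is the fitted concentration of half-maximal effect; plate controls were basal vehicle for no effect and high inhibitor control for full effect; nearly all actives have a fitted effect of over 50% in size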
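Steps: plate 2000 CHO-M1 cells per well and culture 16–30 h; add compound and lithium; incubate 30 min, 37C; add d2-IP1 tracer and Eu cryptate anti-IP1 antibody in lysis buffer; read after 10 min at room temperature.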
12-hLO inh – qHTS Assay for Inhibitors of 12-hLO (12-human lipoxygenase); purified 12-hLO, xylenol orange hydroperoxide absorbance; 150,000 tested, 0.12% active; Potency, µM (top dose mostly 57.1 µM), without a hit: top-dose activity change, negative = inhibition, hits mostly inhibitors; Polyunsaturated fatty acid lipoxygenase ALOX12 (Homo sapiens), P18054; active = well fitted curve in the direction sought with a large enough effect; inconclusive = small, poorly fitted or top-dose-only effect, or another doubt; inactive = no such curve, though single readings can be large; an effect the other way counts as inactive or inconclusive; note: potency is the fitted concentration of half-maximal effect; nearly all actives have a fitted effect of over 55% in size
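150 nM 12hLO, 25 mM Hepes pH 7.0 + 0.01% Triton X-100; cpd preinc 15 min RT; 40 uM arachidonic acid, 30 min RT; Fe-XO 30 min; A573/A405 ratio as read-out.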
IMPase inh – qHTS Assay for Identifying the Cell-Membrane Permeable IMPase Inhibitors; inhibition (IP1 accumulation), % at 46.1 µM; 120,000 tested, under 10 active; CHO-M1 cells, IP1 accumulation, HTRF TR-FRET ratio; AID 901, 2007; Inositol monophosphatase 1 (Rattus norvegicus), P97697; active = well fitted curve in the direction sought with a large enough effect in the signal ratio, not every such curve was filed as active; inconclusive = small, poorly fitted or top-dose-only effect, or a change in a side signal; inactive = no such curve, though single readings can be large or run the other way; the % refers to the signal ratio;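 note: cells stimulated with carbachol in lithium chloride buffer; plate controls were DMSO basal wells for no effect and reference inhibitor wells for full effect; higher means more IMPase inhibition seen as more IP1 and lower FRET ratio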
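Elevated IP1 in lysates lowers TR-FRET signal (665/620 ratio and 620 channel reported). Cells were CHO-M1, given carbachol (50 uM as added) plus 50mM LiCl, pH 7.4, 30 min, 37C; compounds titrated up to 46 uM; AC50 by Hill equation.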
HPGD inh – qHTS Assay for Inhibitors of HPGD (15-Hydroxyprostaglandin Dehydrogenase). 15-hydroxyprostaglandin dehydrogenase [NAD(+)] (Homo sapiens), P15428. purified HPGD, NADH fluorescence kinetic, PGE2 substrate. Potency, µM, inactives show at the highest dose activity change, negative = inhibition, hits mostly inhibitors. 150,000 tested, 4.3% active. AID 894, 2007; note: potency is the fitted concentration of half-maximal effect
Target sequence (P15428 whole entry, looked up): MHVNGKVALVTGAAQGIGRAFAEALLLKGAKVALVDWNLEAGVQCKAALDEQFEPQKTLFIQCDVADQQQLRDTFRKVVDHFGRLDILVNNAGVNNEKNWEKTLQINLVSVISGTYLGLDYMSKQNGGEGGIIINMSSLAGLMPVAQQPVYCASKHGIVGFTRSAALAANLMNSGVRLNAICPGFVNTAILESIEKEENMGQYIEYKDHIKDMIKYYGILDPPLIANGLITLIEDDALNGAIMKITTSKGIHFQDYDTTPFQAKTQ
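NADH formation kinetics: reaction with 30 uM PGE2 and 1 mM NAD+ (final), 20 nM enzyme, Tris-HCl pH 8 with Tween 20, after 15 min compound preincubation at room temperature. Fluorescence change, last versus first of five reads.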
ALDH1A1 block – qHTS Assay for Inhibitors of Aldehyde Dehydrogenase 1 (ALDH1A1) | Aldehyde dehydrogenase 1A1 (Homo sapiens), P00352 | Purified ALDH1A1, NADH fluorescence, propionaldehyde substrate | Potency, µM (top dose mostly 75.3 µM), for inactives: at the highest dose activity, negative = inhibition, usual class: inhibitors | 220,000 tested, 7.3% active | AID 1030, 2008;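 note: potency is the fitted concentration of half-maximal effect; plate controls were no enzyme wells and a reference inhibitor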
Target sequence (P00352 whole entry, looked up): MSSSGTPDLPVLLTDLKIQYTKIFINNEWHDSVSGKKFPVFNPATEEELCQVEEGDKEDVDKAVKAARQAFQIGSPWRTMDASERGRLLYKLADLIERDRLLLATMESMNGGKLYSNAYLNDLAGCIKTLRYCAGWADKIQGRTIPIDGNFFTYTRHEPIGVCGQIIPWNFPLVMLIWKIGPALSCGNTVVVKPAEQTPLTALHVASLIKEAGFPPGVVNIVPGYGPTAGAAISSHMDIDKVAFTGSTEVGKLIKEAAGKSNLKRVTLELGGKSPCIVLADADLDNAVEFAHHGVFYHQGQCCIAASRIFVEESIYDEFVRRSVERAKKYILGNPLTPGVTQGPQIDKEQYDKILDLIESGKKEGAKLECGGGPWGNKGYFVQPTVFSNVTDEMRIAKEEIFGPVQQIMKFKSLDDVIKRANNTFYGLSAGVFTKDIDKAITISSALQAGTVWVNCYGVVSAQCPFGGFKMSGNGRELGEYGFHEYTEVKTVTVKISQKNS
Active calls of the source: *; ? = inconclusive; nt = no result given; [ ] = remark or other dose. Unless noted, calls come from the whole dose curve; as a rule, active = well fitted inhibition curve with a large enough effect (not every such curve was filed as active); inconclusive = small, poorly fitted or top-dose-only effect, or another doubt; inactive = no such curve, though single readings can be large or run the other way. Unless noted, % is set by controls: 0 for no effect and ±100 for the full control effect.

SMILES | PNC inhibitor | IMPase Li cell | 12-hLO inh | IMPase inh | HPGD inh | ALDH1A1 block
Fc1ccccc1NC(=S)Nc1cccc2cnccc12 | nt | 4% | nt | nt | nt | 18µM*
COC(=O)[C@@]1(Cc2ccc(OC)cc2)[C@H]2c3cc(C(=O)N4CCCC4)n(CCN4CNCC4=O)c3C[C@H]2CN1C(=O)c1ccccc1 | nt | -14% | -5% | nt | -6% | -4%
O=C(CCl)N1c2ccccc2OCC1c1ccccc1 (configuration not stated) | ? | 24% | 6% | -6 | 32µM* | 0%
Cc1cc(C(=O)NC(=S)Nc2ccccc2N2CCCC2)ccc1[N+](=O)[O-] | 35 | 6% | 3% | -6 | -15% | ?
Cc1ccccc1Nc1c(N)c(=O)oc2ccccc12 | ? | 7%[38.3 µM] | -6% | ? | 16µM* | -4%
CCOC(=O)c1c(NS(=O)(=O)c2cccc(OC)c2)sc2c1CCC2 | ? | 20%[38.3 µM] | -13% | 15 | 35µM* | 10µM*
O=C(Nc1cccc(S(=O)(=O)N2CCCCCC2)c1)c1ccc2c(c1)OCO2 | ? | 9% | -6% | nt | -3% | -13%
CCCCOC(=O)Nc1ccc(C(N)=O)cc1 | ? | 11%[38.3 µM] | 3% | 2 | -3% | 11%
COc1cccc(-c2cc(C(F)(F)F)n3nc(C)c(-c4ccccc4)c3n2)c1 | nt | nt | nt | -6 | nt | nt
Cn1c(Cn2c(=O)sc3ccccc32)nnc1SCC(=O)N1CCc2ccccc21 | 59 | 8% | 2% | -7 | -2% | 3%
Cn1cnnc1Sc1ccc(/C=C/C(=O)c2ccc(O)cc2)cc1[N+](=O)[O-] | nt | 2% | nt | nt | nt | -2%
COc1cccc(Cn2c(=O)c(-c3cn(C)c4ccccc34)nc3cnc(N4CCNCC4)nc32)c1 | nt | -1% | nt | nt | nt | ?
CCCCn1c(=O)c(C(=O)c2ccccc2)nc2ccccc21 | ? | 5%[38.3 µM] | -3% | 4 | -17% | 22µM*
OC[C@@H]1NC[C@@H](O)[C@H]1O | nt | nt | 2% | 0 | nt | nt
COc1ccc(N2C(=O)C(Cl)=C(Nc3ccccc3O)C2=O)cc1 | ? | -11%[38.3 µM] | -13% | 15 | 14µM* | 16µM*
C/C(CC(=O)Nc1cc(Cl)ccc1Cl)=N\NC(N)=S | 45 | -4%[38.3 µM] | ? | 4 | -6% | 13µM*
COc1ccc(CC(=O)N2CC(C)CC(C)C2)cc1 (configuration not stated) | 57 | 20%[38.3 µM] | 14% | 6 | 28µM* | ?
COc1cccc(Nc2ncc3nc(-c4cc(F)cc(F)c4)c(=O)n(C4CC4)c3n2)c1 | nt | -1% | -1% | nt | -3% | 16%
COc1cc(/C=C2/SC(=NCc3ccccc3)N(Cc3ccccc3)C2=O)ccc1O | -14 | 25%[38.3 µM] | -23% | 2 | -26% | 2.2µM*
O=C(OCCN1CCOCC1)C(c1ccccc1)c1ccccc1 | ? | -5%[38.3 µM] | 2% | 2 | -10% | 25µM*
Cc1cc(C(=O)Nc2ccccc2C(F)(F)F)no1 | 24 | -8%[38.3 µM] | -11% | 1 | -9% | 10%
O=C(N/N=C/c1c(Nc2cccc(C(F)(F)F)c2)nc2ccccn2c1=O)c1ccccc1[N+](=O)[O-] | -113* | -3% | 5% | 9 | -15% | 8%
Cc1cc2cc(CNC(=O)c3cc4ccccc4o3)ccc2n1C | -9 | -19%[38.3 µM] | 0% | -27 | 7.1µM* | ?
CCCCC1=CC2=C(OC(C)=O)C(=O)C(C)(OC(=O)CCC(=O)OC)C(=O)C2=CO1 (configuration not stated) | nt | -2% | 2% | nt | -9% | 0%
O=C(C1=C(O)C(=O)N(CCN2CCOCC2)C1c1cccnc1)c1cc2ccccc2o1 (configuration not stated) | -16 | 10µM* | -7% | -28 | -11% | 35µM*
SMILES | PNC inhibitor | IMPase Li cell | 12-hLO inh | IMPase inh | HPGD inh | ALDH1A1 block
CN1C(=O)c2c(sc3c2CCCC3)NC1c1ccccc1O (configuration not stated) | ? | 23%[38.3 µM] | -17% | -14 | -22% | ?
O=C1c2ccccc2C(=O)N1CCCCSc1nnnn1-c1ccccc1 | 18 | 11%[38.3 µM] | -14% | 6 | 7.9µM* | 0.18µM*
COC(CC(=O)NNC(=S)Nc1ccc(Cl)cc1)OC | nt | -3% | nt | nt | nt | -4%
FC(F)(F)c1ccccc1-c1nccc(NCCN2CCOCC2)n1 | nt | -7% | nt | nt | nt | 15%
O=C(NC1CC1)c1ccc(CSCc2cccc(F)c2)o1 | -106* | 1%[38.3 µM] | -2% | -6 | -12% | ?
COc1ccc(-c2oc3ncn4nc(COc5c(C)cccc5C)nc4c3c2-c2ccc(OC)cc2)cc1 | nt | nt | nt | -14 | nt | nt
COc1ccc(NC(=O)/C(C#N)=C\c2cc(C)n(-c3ccc4c(c3)OCO4)c2C)cc1 | -124* | 4% | -2% | nt | -16% | -3%
C=CCN1C(=O)C(Cc2ccccc2)S/C1=N/N=C/c1cccs1 (configuration not stated) | -10 | 21%[38.3 µM] | -6% | -6 | -13% | -13%
O=C(CC1(O)C(=O)N(Cc2ccccc2)c2ccccc21)c1ccc2c(c1)OCO2 (configuration not stated) | -1 | 8%[38.3 µM] | -17% | 3 | -5% | 7.1µM*
CCCCNC(=O)N(C)c1nc2ccccc2s1 | nt | 11% | nt | nt | nt | ?
Cc1cc(NC(=O)c2ccccc2)ncc1NC(=O)c1ccco1 | 20 | -2% | -1% | 3 | ? | 11µM*
Cc1ccccc1NC(=O)Cn1cc(C(=O)c2ccco2)c2ccccc21 | nt | nt | nt | 9 | nt | nt
COC(=O)c1c(NC(=O)CN2CCN(Cc3ccc4c(c3)OCO4)CC2)sc(C)c1C | 32 | 11%[38.3 µM] | -12% | 9 | -9% | 13µM*
Cc1ccccc1NC(=O)COC(=O)c1c[nH]c(=O)[nH]c1=O | nt | -7% | nt | nt | nt | 9%
C=CCNC(=S)NC(=O)c1ccc(C)c(Br)c1 | nt | 19% | nt | nt | nt | 16%
O=C(NC(N1CCOCC1)C(Cl)(Cl)Cl)c1ccccc1Cl (configuration not stated) | nt | 4% | nt | nt | nt | 4%
CSc1ncccc1C(=O)OCc1ccccc1 | 30 | -10%[38.3 µM] | -10% | 2 | -9% | -9%
O=C(c1ccccc1)c1cccs1 | nt | -2% | nt | nt | nt | 5%
COC(=O)CC1C2(C)CC34OC5(C)O[C@@]6(C7/C(=C(/O)C(C)C)C(=O)OC(c8ccoc8)[C@]7(C)C(OC(C)=O)C(OC(C)=O)[C@]6(O5)[C@@]13C)C(OC(C)=O)[C@]4(O)C2OC(=O)C(C)C (some centres not stated) | nt | 36% | -1% | nt | -3% | 2%
COC(=O)C1=CN(C)C=C(C(=O)OC)C1c1ccccc1Cl | -109* | 1% | -2% | ? | ? | ?
COc1ccc(/C=C2/SC(=O)N(CCNC(=O)C3CCCN3C(=O)c3cccs3)C2=O)cc1 (configuration not stated) | -100* | 6% | 1% | nt | ? | -13%
